Source: PubChem BioAssay (Tox21)
Results filed as inconclusive are left out. Activity calls are given as the source filed them. Unless noted, calls come from the whole dose curve; as a rule, active = well fitted curve in the direction sought with a large enough effect in the repeat runs; inconclusive = weak or mixed curves; inactive = no such curve, though single readings can be large; an effect the other way counts as inactive or inconclusive.

Target: Aromatase (Homo sapiens) (UniProt P11511)
Assay: qHTS assay to identify aromatase inhibitors (AID 743083); note: nearly all actives have a fitted effect of over 55% in size
Conditions: MCF-7 aro ERE, testosterone-driven ERE luciferase, 24 h; series mostly up to 70.3 µM; activity, negative = inhibition: at the top concentration
% is set by controls: 0 for no effect and ±100 for the full control effect.

Aromatase (Homo sapiens), sequence (P11511 whole entry, looked up): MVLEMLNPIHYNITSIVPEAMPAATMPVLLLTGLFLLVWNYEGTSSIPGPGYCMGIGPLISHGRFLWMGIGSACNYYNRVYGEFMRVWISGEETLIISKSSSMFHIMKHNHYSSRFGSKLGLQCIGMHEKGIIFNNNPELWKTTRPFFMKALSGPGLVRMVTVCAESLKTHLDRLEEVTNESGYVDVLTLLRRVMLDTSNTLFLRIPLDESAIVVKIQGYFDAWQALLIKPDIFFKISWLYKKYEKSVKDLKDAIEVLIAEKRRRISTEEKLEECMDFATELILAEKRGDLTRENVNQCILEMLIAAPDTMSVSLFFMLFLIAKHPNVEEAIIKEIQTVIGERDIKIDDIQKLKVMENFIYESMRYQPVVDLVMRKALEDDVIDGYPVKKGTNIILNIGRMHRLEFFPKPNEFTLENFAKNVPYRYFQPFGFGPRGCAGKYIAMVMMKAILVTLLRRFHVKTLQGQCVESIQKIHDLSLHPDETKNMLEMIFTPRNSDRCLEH

SMILES	activity, negative = inhibition
c1ccc(C2(c3ccccc3)CC2C2=NCCN2)cc1 (centres undefined)	1.48% (inactive)
CCCCCN(C)CCC(O)(P(=O)(O)O)P(=O)(O)O	-9.43% (inactive)
O=P(O)(O)C(Cl)(Cl)P(=O)(O)O	6.62% (inactive)

Tested on: not listed separately
Assay: qHTS assay to identify aromatase inhibitors - cell viability counter screen (AID 743084);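 note: cells stimulated with testosterone during compound exposure; nearly all actives have a fitted effect of over 55% in size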
Conditions: MCF-7 aro ERE viability, CellTiter-Fluor, 24 h; series mostly up to 70.3 µM; activity change, negative = cytotoxicity: at the top concentration

SMILES	Potency	activity change, negative = cytotoxicity
C[C@]12N[C@H](Cc3ccccc31)c1ccccc12	inactive	–
c1ccc(C2(c3ccccc3)CC2C2=NCCN2)cc1 (centres undefined)	–	-0.528% (inactive)
CCCCCN(C)CCC(O)(P(=O)(O)O)P(=O)(O)O	–	-2.01% (inactive)
O=P(O)(O)C(Cl)(Cl)P(=O)(O)O	–	-1.48% (inactive)

Target: Aryl hydrocarbon receptor (Homo sapiens) (UniProt P35869)
Sequence (P35869 whole entry, looked up): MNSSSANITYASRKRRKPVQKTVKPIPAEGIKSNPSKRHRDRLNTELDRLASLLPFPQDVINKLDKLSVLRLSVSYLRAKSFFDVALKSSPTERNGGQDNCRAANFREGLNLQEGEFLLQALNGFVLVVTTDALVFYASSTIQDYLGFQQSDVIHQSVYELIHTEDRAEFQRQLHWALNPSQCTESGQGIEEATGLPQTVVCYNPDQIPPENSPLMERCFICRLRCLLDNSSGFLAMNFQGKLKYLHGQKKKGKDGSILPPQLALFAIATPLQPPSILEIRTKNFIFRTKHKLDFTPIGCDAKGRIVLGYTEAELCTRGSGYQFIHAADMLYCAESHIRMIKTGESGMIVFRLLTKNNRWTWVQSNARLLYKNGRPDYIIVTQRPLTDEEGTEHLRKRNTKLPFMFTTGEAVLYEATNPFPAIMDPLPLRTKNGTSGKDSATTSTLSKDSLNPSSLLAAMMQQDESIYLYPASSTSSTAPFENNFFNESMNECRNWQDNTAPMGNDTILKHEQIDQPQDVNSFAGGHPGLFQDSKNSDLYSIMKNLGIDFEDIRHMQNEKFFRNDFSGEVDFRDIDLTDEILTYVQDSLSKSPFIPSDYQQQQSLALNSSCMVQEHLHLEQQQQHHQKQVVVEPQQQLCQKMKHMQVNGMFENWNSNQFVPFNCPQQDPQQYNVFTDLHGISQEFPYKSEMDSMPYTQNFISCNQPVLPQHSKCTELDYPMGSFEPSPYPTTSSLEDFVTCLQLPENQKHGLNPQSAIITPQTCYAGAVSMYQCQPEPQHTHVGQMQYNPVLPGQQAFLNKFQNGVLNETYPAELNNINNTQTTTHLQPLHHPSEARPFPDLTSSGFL
Assay: qHTS assay to identify small molecule that activate the aryl hydrocarbon receptor (AhR) signaling pathway (AID 743085);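 note: HG2L7.5c1 human HepG2 liver cells with stably integrated DRE-driven firefly reporter; nearly all actives have a fitted effect of over 15% in size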
Conditions: HepG2 AhR-luc (HG2L7.5c1), luciferase, 24 h; series mostly up to 70.3 µM; activation: at the top concentration
In short: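 A multiplexed format paired cell viability (CellTiter-Fluor fluorescence) with AhR-dependent luciferase output (ONE-Glo luminescence) in the same wells of HepG2 DRE-luc cells after 24 h compound exposure at 37C.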

SMILES	Potency	activation
C[C@]12N[C@H](Cc3ccccc31)c1ccccc12	inactive	–
c1ccc(C2(c3ccccc3)CC2C2=NCCN2)cc1 (centres undefined)	–	-1.44% (inactive)
CCCCCN(C)CCC(O)(P(=O)(O)O)P(=O)(O)O	–	-1.78% (inactive)
O=P(O)(O)C(Cl)(Cl)P(=O)(O)O	–	-0.63% (inactive)

Tested on: not listed separately
Assay: qHTS assay to identify small molecule that activate the aryl hydrocarbon receptor (AhR) signaling pathway - cell viability counter screen (AID 743086);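 note: HepG2 liver cells carrying the AhR DRE luciferase reporter; nearly all actives have a fitted effect of over 45% in size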
Conditions: HepG2-AhR-luc viability, CellTiter-Fluor, 24 h; series mostly up to 70.3 µM; viability change, negative = cytotoxic: at the top concentration
In short: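 Cytotoxicity counter screen: CellTiter-Fluor signal (30 min, 37 C) in 4000 HepG2 cells/well carrying the DRE-luciferase reporter, following 24 h compound exposure at 37 C.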

SMILES	Potency	viability change, negative = cytotoxic
C[C@]12N[C@H](Cc3ccccc31)c1ccccc12	inactive	–
c1ccc(C2(c3ccccc3)CC2C2=NCCN2)cc1 (centres undefined)	–	-8.35% (inactive)
CCCCCN(C)CCC(O)(P(=O)(O)O)P(=O)(O)O	–	5.23% (inactive)
O=P(O)(O)C(Cl)(Cl)P(=O)(O)O	–	-14.9% (inactive)

Target: Peroxisome proliferator-activated receptor gamma (Homo sapiens) (UniProt P37231)
Sequence (P37231 whole entry, looked up): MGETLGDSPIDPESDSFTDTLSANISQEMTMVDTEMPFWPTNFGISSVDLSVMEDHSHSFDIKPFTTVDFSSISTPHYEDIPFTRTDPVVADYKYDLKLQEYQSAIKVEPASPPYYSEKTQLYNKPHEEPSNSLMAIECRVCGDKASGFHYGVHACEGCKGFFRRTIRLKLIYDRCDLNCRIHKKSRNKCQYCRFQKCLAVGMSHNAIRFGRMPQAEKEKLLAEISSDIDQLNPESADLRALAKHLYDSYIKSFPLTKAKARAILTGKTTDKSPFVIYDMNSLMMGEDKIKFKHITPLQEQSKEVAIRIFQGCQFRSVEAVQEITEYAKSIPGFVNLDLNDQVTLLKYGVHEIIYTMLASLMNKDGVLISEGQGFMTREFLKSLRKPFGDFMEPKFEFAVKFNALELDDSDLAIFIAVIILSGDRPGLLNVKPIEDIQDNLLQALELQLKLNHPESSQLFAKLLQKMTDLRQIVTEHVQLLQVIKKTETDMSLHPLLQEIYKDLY
Assay: qHTS assay to identify small molecule agonists of the peroxisome proliferator-activated receptor gamma (PPARg) signaling pathway (AID 743094; active = well fitted activation curve with a large enough effect in the signal ratio in the repeat runs, not every such curve was filed as active; the % refers to the signal ratio)
Conditions: HEK293H PPARg-UAS-bla, beta-lactamase FRET ratio, 17 h; series mostly up to 57 µM; activation: at the top concentration
In short: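 Beta-lactamase FRET fluorescence was the read-out after a 1 h room-temperature substrate step, following 17 h compound treatment at 37C of HEK293H cells expressing a UAS-driven bla reporter responsive to PPARg.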

SMILES	Potency	activation
C[C@]12N[C@H](Cc3ccccc31)c1ccccc12	inactive	–
c1ccc(C2(c3ccccc3)CC2C2=NCCN2)cc1 (centres undefined)	–	0.478% (inactive)
CCCCCN(C)CCC(O)(P(=O)(O)O)P(=O)(O)O	–	1.23% (inactive)
O=P(O)(O)C(Cl)(Cl)P(=O)(O)O	–	1.1% (inactive)

Tested on: not listed separately
Assay: qHTS assay to identify small molecule antagonists of the estrogen related receptor (ERR) signaling pathway - cell viability counter screen (AID 1224818); note: potency is the fitted concentration of half-maximal effect;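 note: viability measured after 17.5 h of compound exposure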
Conditions: ERR reporter cell line viability counter screen; series mostly up to 46.1 µM; viability change, negative = cytotoxic: at the top concentration
In short: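 Multiplexed counter screen to separate cytotoxic compounds from true ERR modulators. ERR cells received DMSO-dissolved compounds after a 6 h pre-incubation, were exposed 17.5 h at 37 C, then assayed with CellTiter-Fluor fluorescence.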

SMILES	viability change, negative = cytotoxic	Potency
CCCN1CCC[C@@H](c2cccc(O)c2)C1	4.98% (inactive)	–
CC1OC1P(=O)(O)O (centres undefined)	5.33% (inactive)	–
CC(C)Oc1cccnc1N(C)C1CCN(Cc2ccccc2)CC1	-4.67% (inactive)	–
COc1ccc2c(c[n+](C)c3c4cc5c(cc4ccc23)OCO5)c1OC	–	18.1 µM (active)
C[C@]12N[C@H](Cc3ccccc31)c1ccccc12	8.24% (inactive)	–
CCCN(CCC)C1Cc2cc(OC)c(OC)cc2C1	6.4% (inactive)	–
C[N+]1(C)CCc2cc3c(cc2[C@H]1[C@@H]1OC(=O)c2c1ccc1c2OCO1)OCO3	9.53% (inactive)	–
CCCN1CC[C@@H]2c3cc(O)ccc3CC[C@@H]21	11.7% (inactive)	–
CC(=O)OCC1=C(C(=O)[O-])N2C(=O)[C@@H](NC(=O)CCC[C@@H](N)C(=O)[O-])[C@H]2SC1.[Zn+2]	1.22% (inactive)	–
CC(C)(C)c1o[nH]c(=O)c1CC(N)C(=O)O (centres undefined)	6.69% (inactive)	–
Nc1ccc(CCN2CCN(c3cccc(C(F)(F)F)c3)CC2)cc1	-11.1% (inactive)	–
CNCCc1c[nH]c2ccc(O)cc12	6.28% (inactive)	–
N[C@@]1(C(=O)O)CC[C@@H](C(=O)O)C1	9.6% (inactive)	–
CC(C)NP(=O)(NC(C)C)OP(=O)(NC(C)C)NC(C)C	8.16% (inactive)	–
COc1ccc(CNC(=O)/C=C/c2ccc3[nH]cc(CCN(C)C)c3c2)cc1	-0.181% (inactive)	–
CCn1cc(C(=O)O)c(=O)c2ccc(C)nc21	14.1% (inactive)	–
CC12NC(Cc3ccccc31)c1ccccc12 (centres undefined)	10.1% (inactive)	–
CCOC(=O)c1ncn2c1[C@@H]1CCCN1C(=O)c1cc(OC)ccc1-2	-23.4% (inactive)	–
c1ccc2c(N3CCNCC3)cccc2c1	3.54% (inactive)	–
NC(C(=O)O)c1cc(=O)[nH]o1 (centres undefined)	2.49% (inactive)	–

SMILES	viability change, negative = cytotoxic	Potency
O=[N+]([O-])c1ccc2nc(N3CCNCC3)ccc2c1	-22.1% (inactive)	–
NC(CCCCCP(=O)(O)O)C(=O)O (centres undefined)	13.8% (inactive)	–
NCCc1c[nH]c2ccc(C(N)=O)cc12	7.04% (inactive)	–
C[C@H](Cc1ccc2c(c1)OC(C(=O)O)(C(=O)O)O2)NC[C@H](O)c1cccc(Cl)c1	8.44% (inactive)	–
Clc1cc(I)cc(Cl)c1NC1=NCCN1	5.59% (inactive)	–
c1ccc(C2(c3ccccc3)CC2C2=NCCN2)cc1 (centres undefined)	14.1% (inactive)	–
NC(N)=NOCC[C@H](N)C(=O)O	10.4% (inactive)	–
CC(=O)NBr	0.669% (inactive)	–
O=C1/C(=C/c2ccccc2)C[C@@]2(O)[C@H]3Cc4ccc(O)c5c4[C@@]2(CCN3CC2CC2)[C@H]1O5	–	8.74 µM (active)
C[N+](C)(C)CC#CCN1CCCC1=O	3.57% (inactive)	–
C[N+]1(C)C2CCC1CC(OC(=O)c1c[nH]c3ccccc13)C2 (centres undefined)	4.86% (inactive)	–
NCCc1c[nH]c2ccc(O)cc12	1.12% (inactive)	–
NCc1cc(=O)[nH]o1	3.03% (inactive)	–
NCC(CP(=O)(O)O)c1ccc(Cl)cc1 (centres undefined)	16.3% (inactive)	–
CCCCCN(C)CCC(O)(P(=O)(O)O)P(=O)(O)O	9.71% (inactive)	–
NCCCP(=O)(O)O	2.71% (inactive)	–
Oc1ccc2c3c1O[C@H]1c4[nH]c5ccccc5c4C[C@@]4(O)C(C2)N(CC2CC2)CCC314 (some centres undefined)	-18.3% (inactive)	–
Nc1ncnc2c1ncn2[C@@H]1O[C@H](COP(=O)(O)CP(=O)(O)OP(=O)(O)O)C(O)[C@H]1O (some centres undefined)	-3.77% (inactive)	–
O=P(O)(O)C(Cl)(Cl)P(=O)(O)O	4.6% (inactive)	–
C[N+]1(C)CCC(OC(=O)C(c2ccccc2)c2ccccc2)CC1	13.6% (inactive)	–
